The supplement of paper PMC10127200
Counter-ions that a name gives are not always drawn.

Assays:
Test in all cases: Euclidean distance of Cell Painting phenotypic profile (signed KS, 77 features) to DMSO centroid (dimensionless distance); 5 or 10 uM (library dependent); higher = stronger phenotypic change vs DMSO (phenoactivity)
Conditions in all cases: 48 h
786-O = system: 786-O
Method in brief: (§1)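 Five cancer lines and a healthy fibroblast line received library compounds at 10 or 5 uM (library-dependent, 0.1% DMSO final) for 48 h. Stained cells were imaged confocally at 20X (9 fields/well). Harmony extracted 77 features, each scored as a signed Kolmogorov-Smirnov statistic against same-plate vehicle wells. Profiles were plate-position corrected, correlation-weighted and replicate-averaged at the top dose. Phenoactivity is the Euclidean distance from each profile to the median vehicle profile.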

A549 = system: A549
Method in brief: as §1

DU145 = system: DU145
Method in brief: as §1

FB = system: FB
Method in brief: as §1

HEPG2 = system: HEPG2
Method in brief: as §1

OVCAR4 = system: OVCAR4
Method in brief: as §1

Row | Compound | Euclidean distance (786-O) | Euclidean distance (A549) | Euclidean distance (DU145) | Euclidean distance (FB) | Euclidean distance (HEPG2) | Euclidean distance (OVCAR4)
1 | O=C(Nc1cccc(Nc2ncc(Br)c(NCCc3cnc[nH]3)n2)c1)N1CCCC1 | 2.94 | 3.51 | 3.14 | 3.05 | 2.43 | 3.33
2 | COC(=O)Nc1ccc(-c2nc(N3CCOCC3)c3cnn(C4CCN(C(=O)OC)CC4)c3n2)cc1 | 1.52 | 2.8 | 1.17 | 2.27 | 1.92 | 4
3 | Cc1cnc(-c2cnc(NCCNc3ccc(C#N)cn3)nc2-c2ccc(Cl)cc2Cl)[nH]1 | 1.86 | 2.18 | 1.61 | 1.12 | 1.15 | 1.13
4 | O=C(O)/C=C/c1ccc(Cn2ccnc2)cc1 [Ozagrel sodium] | 1.06 | 1.08 | 1.01 | 1.07 | 1.03 | 0.564
5 | COCC(=O)Nc1cc(Sc2ccccc2)ccc1N=C(NC(=O)OC)NC(=O)OC [Febantel] | 0.969 | 0.892 | 0.944 | 1.06 | 1.09 | 1.15
6 | C/C(=C\C(=O)Nc1ccccc1C(=O)O)c1ccc2ccccc2c1 | 0.939 | 1.46 | 1.76 | 1.59 | 0.714 | 0.731
7 | O=C1c2c(O)cccc2Cc2cccc(O)c21 [Dithranol] | 2.26 | 0.754 | 1.2 | 2.24 | 0.979 | 2.04
8 | CC1(C)CC[C@]2(NC(=O)C(C)(F)F)CC[C@]3(C)[C@H](C(=O)C=C4[C@@]5(C)C=C(C#N)C(=O)C(C)(C)[C@@H]5CC[C@]43C)[C@@H]2C1 [Omaveloxolone (RTA-408)] | 6.36 | 4.96 | 6.92 | 7.18 | 5.59 | 6.32
9 | CCCCC(=O)O[C@H]1CC[C@H]2[C@@H]3CCc4cc(O)ccc4[C@H]3CC[C@]12C [Estradiol valerate] | 1.37 | 0.77 | 1.17 | 0.885 | 0.621 | 1.21
10 | N#CC(=C(/N)Sc1ccccc1N)/C(C#N)=C(\N)Sc1ccccc1N | 1.54 | 1.18 | 0.907 | 1.57 | 1.81 | 1.48
11 | COc1ccc2cccc(CCNC(C)=O)c2c1 [Agomelatine] | 0.998 | 0.774 | 0.825 | 0.747 | 0.603 | 0.58
12 | CCOC(=O)[C@H](CCc1ccccc1)N[C@@H](C)C(=O)N1Cc2cc(OC)c(OC)cc2C[C@H]1C(=O)O [Moexipril HCl] | 1.48 | 1.49 | 1.02 | 0.74 | 2.35 | 1.78
13 | CNCCCN1c2ccccc2CCc2ccccc21 [Desipramine Hydrochloride] | 0.817 | 1.07 | 1.11 | 1.73 | 1.43 | 1.25
14 | Nc1ncn([C@H]2C[C@H](O)[C@@H](CO)O2)c(=O)n1 [Decitabine] | 1.92 | 1.42 | 1.18 | 1.43 | 1.56 | 1.55
15 | CCCCCCCCc1ccc(CCC(N)(CO)CO)cc1 [Fingolimod] | 5.32 | 4 | 5.79 | 2.18 | 5.29 | 4.16
16 | Nc1nc2c(ncn2COCCO)c(=O)[nH]1 [Aciclovir] | 1.1 | 1.17 | 1.08 | 1.32 | 1.25 | 1.37
17 | Cc1[nH]c(/C=C2\C(=O)Nc3ccccc32)c(C)c1CCC(=O)O [TSU-68 (SU6668. Orantinib)] | 0.704 | 0.699 | 0.85 | 0.825 | 0.787 | 0.814
18 | CCOC(=O)/C=C(C)/C=C/C=C(C)/C=C/c1c(C)cc(OC)c(C)c1C [Etretinate] | 0.891 | 0.993 | 1.22 | 1.15 | 1.14 | 1.85
19 | FC(F)(F)C(Cl)Br (stereo not drawn) [Halothane] | 0.835 | 0.628 | 0.788 | 1 | 0.854 | 1.59
20 | C[C@H]1O[C@@H](n2cc(F)c(=O)[nH]c2=O)[C@H](O)[C@@H]1O [Doxifluridine] | 0.747 | 1.07 | 0.886 | 0.864 | 2.72 | 1.03
21 | Cc1cc(C#N)cc(C)c1Oc1nc(Nc2ccc(C#N)cc2)nc(N)c1Br [Etravirine (TMC125)] | 1.93 | 2.85 | 1.7 | 0.981 | 2.06 | 1.73
22 | CN1CCC(=C2c3ccccc3CCn3c(C=O)cnc32)CC1 [Alcaftadine] | 1.07 | 0.581 | 1.26 | 1.66 | 0.597 | 1.22
23 | CC[C@@H]1/C=C(\C)C[C@H](C)C[C@H](OC)[C@H]2O[C@@](O)(C(=O)C(=O)N3CCCC[C@H]3C(=O)O[C@H](/C(C)=C/[C@@H]3CC[C@H](Cl)[C@H](OC)C3)[C@H](C)[C@@H](O)CC1=O)[C@H](C)C[C@@H]2OC [Pimecrolimus] | 1.47 | 1.85 | 2.17 | 2.13 | 0.886 | 1.29
24 | O=NN(CCCl)C(=O)NC1CCCCC1 [Lomustine] | 0.894 | 0.833 | 0.869 | 1.05 | 0.457 | 1

Row | Compound | Euclidean distance (786-O) | Euclidean distance (A549) | Euclidean distance (DU145) | Euclidean distance (FB) | Euclidean distance (HEPG2) | Euclidean distance (OVCAR4)
25 | CNC(=O)c1ccc2cc([C@@]3(O)CCn4cncc43)ccc2c1 [TAK-700 (Orteronel)] | 0.951 | 0.683 | 0.67 | 1.1 | 1.1 | 0.845
26 | CCOC(=O)[C@@H](N)Cc1ccc(-c2cc(O[C@H](c3ccc(Cl)cc3-n3ccc(C)n3)C(F)(F)F)nc(N)n2)cc1 [Telotristat Etiprate (LX 1606 Hippurate)] | 3.69 | 1.52 | 2.43 | 2.23 | 1.13 | 1.3
27 | CC(=O)[O-].[K+] [Potassium acetate] | 1.42 | 0.754 | 1.27 | 0.927 | 0.554 | 1.3
28 | COC(=O)c1cc(OC)c2c(c1-c1c(CO)cc(OC)c3c1OCO3)OCO2 [Bicyclol] | 1.47 | 0.509 | 2.55 | 0.898 | 1.1 | 1.06
29 | Cc1cn[nH]c1 [Fomepizole] | 0.803 | 0.542 | 1.4 | 0.868 | 1.97 | 0.897
30 | Oc1ccc(/C=C/c2cc(O)cc(O)c2)cc1 [Resveratrol] | 2.22 | 1.93 | 1.94 | 1.74 | 0.81 | 1.92
31 | N[C@@H](CC(=O)O)C(=O)O [L-aspartic Acid] | 1.2 | 1.3 | 0.701 | 0.809 | 0.455 | 1.44
32 | CN1C(=O)C(Cc2c[nH]c3ccccc23)NC1=S (stereo not drawn) [Necrostatin-1] | 1.05 | 1.61 | 1.1 | 0.994 | 0.953 | 1.55
33 | O=C(c1cn(Cc2cncn2Cc2ccc(Br)cc2)cc1-c1cccc2ccccc12)N1CCOCC1 | 2.26 | 2.37 | 1.56 | 2.75 | 1.15 | 1.92
34 | COc1cc(NC(=O)c2ccc(-c3ccc(Cl)cc3)o2)cc(OC)c1 | 0.91 | 1.46 | 1.23 | 0.788 | 1.04 | 1.48
35 | CC(C)N(CCCNC(=O)Nc1ccc(C(C)(C)C)cc1)C[C@H]1O[C@@H](n2cc(Br)c3c(N)ncnc32)[C@H](O)[C@@H]1O | 0.633 | 1.32 | 1.19 | 1.58 | 1.15 | 0.804
36 | Cn1cnc([N+](=O)[O-])c1Sc1ncnc2[nH]cnc12 [Azathioprine] | 0.644 | 0.642 | 1.33 | 1.04 | 2.09 | 0.817
37 | COc1cc(C(=O)O)ccc1NC(=O)[C@@H]1N[C@@H](CC(C)(C)C)[C@](C#N)(c2ccc(Cl)cc2F)[C@H]1c1cccc(Cl)c1F [Idasanutlin (RG-7388)] | 1.61 | 1.57 | 1.55 | 1.43 | 1.15 | 1.59
38 | NC(=O)/C(=C/n1cnc(-c2cc(C(F)(F)F)cc(C(F)(F)F)c2)n1)c1cncnc1 [Eltanexor (KPT-8602)] | 2.1 | 3.48 | 2.69 | 4.12 | 2.35 | 3.66
39 | CC(C)OC(=O)CCC/C=C\C[C@@H]1[C@@H](/C=C/C(F)(F)COc2ccccc2)[C@H](O)C[C@@H]1O [Tafluprost] | 1.72 | 1.49 | 0.876 | 1.25 | 0.711 | 0.833
40 | COc1ccccc1OCC(O)CN1CCN(CC(=O)Nc2c(C)cccc2C)CC1 (stereo not drawn) [Ranolazine] | 1.2 | 0.699 | 0.507 | 0.669 | 1.08 | 1.09
41 | COc1ccc([C@]2(C#N)CC[C@@H](C(=O)O)CC2)cc1OC1CCCC1 [Cilomilast] | 1.31 | 0.842 | 1.35 | 1.14 | 1.3 | 1.53
42 | OCCN1CCN(CCCN2c3ccccc3Sc3ccc(Cl)cc32)CC1 [Perphenazine] | 1.95 | 2.47 | 1.77 | 2.8 | 2.4 | 2.19
43 | N#Cc1ccc(C(c2ccc(C#N)cc2)n2cncn2)cc1 [Letrozole] | 3.04 | 1.88 | 1.67 | 3.14 | 1.48 | 2.31
44 | COc1ccccc1N1CCN(CCN(C(=O)C2CCCCC2)c2ccccn2)CC1 | 0.724 | 1.67 | 1.84 | 3.28 | 2.11 | 4.14
45 | O=C(Oc1ccccc1C(=O)O)c1ccccc1O [Sasapyrine] | 0.578 | 0.394 | 0.556 | 0.969 | 0.413 | 1.18
46 | C=C1CC[C@H]2C(=C)CC[C@H]3C(=C)C(=O)O[C@@H]3[C@@H]12 [Dehydrocostus Lactone] | 6.1 | 3.77 | 7.43 | 3.32 | 3.68 | 2.97
47 | CN(C)CCC[C@@]1(c2ccc(F)cc2)OCc2cc(C#N)ccc21 [Escitalopram Oxalate] | 1.58 | 1.12 | 1.67 | 0.918 | 0.791 | 1.43
48 | CONC(=O)c1ccccc1Nc1cc(Nc2cc(C)nn2C(C)C)ncc1Cl | 1.35 | 1.28 | 1.33 | 2.01 | 0.825 | 1.5
